rCAG binder: binds r(CAG) RNA repeats. 1.3% of 370,000 active. r(CAG) RNA repeat, TO-PRO-1 dye displacement fluorescence. inhibition, % at 3 µM;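 active means inhibition above the plate cutoff, the mean of all test compounds on that plate plus 3 SD, cut at about 35% in these data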;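 further: higher means more dye released from RNA so lower well fluorescence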
ADAM10 inh: inhibits human ADAM10; 0.62% of 370,000 active; recombinant ADAM10, EDANS/DABCYL FRET peptide cleavage, 3 h; O14672; inhibition, % at 7 µM;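 active means inhibition above a per-campaign cutoff equal to the mean of compounds falling between control-based bounds plus 3 SD, cut at about 20% in these data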
Target sequence (O14672 214-748 limits assumed): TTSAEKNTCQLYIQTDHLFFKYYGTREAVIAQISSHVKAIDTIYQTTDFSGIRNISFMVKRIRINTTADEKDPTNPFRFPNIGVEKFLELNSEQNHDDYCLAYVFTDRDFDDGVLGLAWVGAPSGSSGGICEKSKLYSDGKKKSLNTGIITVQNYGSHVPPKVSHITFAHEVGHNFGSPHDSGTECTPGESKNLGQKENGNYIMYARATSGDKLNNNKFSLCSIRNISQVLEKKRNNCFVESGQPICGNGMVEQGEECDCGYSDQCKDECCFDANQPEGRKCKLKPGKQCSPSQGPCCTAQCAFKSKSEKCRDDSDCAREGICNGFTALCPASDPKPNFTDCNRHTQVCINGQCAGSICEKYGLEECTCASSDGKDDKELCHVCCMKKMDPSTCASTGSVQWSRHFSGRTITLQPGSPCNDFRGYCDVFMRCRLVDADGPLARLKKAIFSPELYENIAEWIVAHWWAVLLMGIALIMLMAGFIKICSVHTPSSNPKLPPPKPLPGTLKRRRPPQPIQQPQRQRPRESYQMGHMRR
KLK7 zymogen act: proKLK7 (human) activation, primary screen; activation, % at 7 µM; P49862; purified proKLK7, EDANS-DABCYL substrate fluorescence; 100% is mature enzyme control, 0% vehicle; 0.9% of 370,000 active;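 active means activation above the mean of all tested compounds plus 3 SD, computed per campaign excluding outliers beyond control limits, cut at about 13% in these data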
ADAM17 inh: inhibitors of human ADAM17; P78536; recombinant ADAM17, EDANS/DABCYL FRET peptide cleavage; inhibition, % at 6.95 µM; 0.83% of 370,000 active; AID 720648;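 active means inhibition above the mean of compounds lying between control limits plus 3 SD, set per campaign, cut at about 8.5% in these data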
AHR act: human AHR activation. activation, % at 5 µM. P35869. 2.5% of 320,000 active. AHR-responsive luciferase reporter cells, luminescence; in the data active means activation above about 47%
GRIN3A LBD mod: modulators (binders) of human NR3A ligand-binding domain; NR3A LBD differential scanning fluorimetry, Tm shift; 0% = protein alone, 100% = glycine-bound protein; Tm shift relative to glycine control, % at 25 µM; 2.5% of 340,000 active;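 active means melting temperature shift of at least 10% of the positive control shift, at one fixed dose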
Each line names hits and unclear results; the compound was inactive in the other large screens. Sampled rows, rich in hits. Any-hit rate of the full collection: about 7%.

CCN(CC)S(=O)(=O)c1cc([N+](=O)[O-])ccc1N=Nc1c(O)[nH]c2ccccc12	GRIN3A LBD mod 18
CCOC(=O)c1cnn(-c2cc(C)c3ccccc3n2)c1N	AHR act 53.3
COc1ccc(Br)cc1C(=O)Nc1ccc(NC(=O)c2ccco2)cc1	GRIN3A LBD mod 17.6
CNC(=O)C(=O)NCC1OCCN1S(=O)(=O)c1ccc(C)cc1 (stereo not drawn)	GRIN3A LBD mod 11
CC(=O)Nc1ccc(Nc2ncnc3c2cnn3-c2ccccc2)cc1	GRIN3A LBD mod 19
Cc1ccc(-c2cn3cccc(C)c3n2)cc1	GRIN3A LBD mod 23 (no result: AHR act)
CC(C)(C)NC(=O)c1ccccc1NC(=O)c1ccc2c(c1)OCO2	AHR act 68
CCc1ccc(OCC(=O)N/N=C2\CC(=O)c3ccccc32)cc1	AHR act 62 (no result: rCAG binder, ADAM10 inh, KLK7 zymogen act, ADAM17 inh, GRIN3A LBD mod)
CCOc1ccc(N(CC(=O)Nc2c(C)n(C)n(-c3ccccc3)c2=O)S(=O)(=O)c2cccs2)cc1	none (no result: AHR act, GRIN3A LBD mod)
COc1cccc(Cn2c(=O)sc3ccccc3c2=O)c1	none
O=C(/C=C\c1ccccc1OC(=O)c1ccccc1F)c1cc2ccccc2o1	AHR act 59
O=C(N/N=C/c1c[nH]c2ccccc12)c1cccc(O)c1	GRIN3A LBD mod 25.7
C#Cc1ccc(C(=O)Nc2ccc(N3CCC(C)CC3)c(C(N)=O)c2)cc1	GRIN3A LBD mod 27
Cc1ccc(Nc2ccc(C(F)(F)F)cc2[N+](=O)[O-])cc1	GRIN3A LBD mod 11
CC(C)OC(=O)NCCOC(=O)Nc1ccccc1Cl	none
O=C(N/N=C/c1cccc(O)c1)c1ccc(NC(=O)c2cccc([N+](=O)[O-])c2)cc1	GRIN3A LBD mod 27
O=C1NC2=C(CCc3ccccc32)C(c2ccc(Br)cc2)N1 (stereo not drawn)	AHR act 61
C/C(=N\Nc1ccccn1)c1ccc(C(C)C)cc1	none
CN1CC=C(c2ccc(C(F)(F)F)cc2)N(c2ccc(Br)cc2)C1=O	none (no result: AHR act, GRIN3A LBD mod)
COc1ccc(-c2csc3ncnc(N4CCN(c5cccc(Cl)c5)CC4)c23)cc1	GRIN3A LBD mod 18 (no result: rCAG binder, ADAM10 inh, KLK7 zymogen act, ADAM17 inh)
Cc1cc(C)nc(Nc2nc3ccccc3s2)n1	none
C[C@H](O)[C@@H]1C(=O)N2CCc3c([nH]c4cccc(-c5ccccc5)c34)[C@@H]2C[C@@H]1N(C)C(=O)OCc1ccccc1	none (no result: AHR act, GRIN3A LBD mod)
O=C(Nc1ccccc1)OCCN1CCCC12CCC(c1ccccc1)CC2 (stereo not drawn)	none (no result: rCAG binder, KLK7 zymogen act, AHR act, GRIN3A LBD mod)
CCOC(=O)c1c(C)[nH]c(C(=O)OCc2ccc([N+](=O)[O-])cc2)c1C	AHR act 52.8
CC(/C=N/Nc1ncc(C)c(=O)[nH]1)=C\c1ccccc1	AHR act 61
CCC(C)(C)c1ccc2c(c1)C(=O)c1ccccc1C2=O	AHR act 72
O=C(CCl)Nc1nc(-c2ccco2)c(-c2ccco2)s1	none
CCCC(=NCc1ccccc1)C1=C(O)C(C(=O)OC)C(C)(C)CC1=O (stereo not drawn)	none
COc1cccc(-c2nc(NCc3ccco3)c3ccccc3n2)c1O	none
COC(=O)[C@]12C[C@H](CC(=O)NCCc3ccccc3OC)C(=O)N(Cc3ccc(Cl)cc3Cl)C1=C[C@H](COCc1ccccc1)O[C@@H]2C	none (no result: AHR act, GRIN3A LBD mod)
Cc1ccc2nc(/C(C#N)=C/c3cn[nH]c3-c3ccc(F)cc3)[nH]c2c1	AHR act 76
COc1cc(/C=C(\C#N)C(=O)c2ccc(O)c(O)c2)cc(I)c1O	rCAG binder 40
O=C(Nc1nnc(Cc2c[nH]c3ccccc23)s1)c1ccc(Cl)cc1Cl	GRIN3A LBD mod 26
CCCS(=O)(=O)N1CCc2ccc(NC(=O)C3CCCO3)cc2C1 (stereo not drawn)	none
COc1ccc(S(=O)(=O)Nc2cc(C(C)C)c(O)cc2C)cc1	none
Cc1nn(Cc2ccc(F)cc2)c2sc(C(=O)Nc3ccccc3N3CCOCC3)cc12	none
CC(OC(=O)c1cccnc1SCc1cc(=O)n2ccccc2n1)c1ccccn1 (stereo not drawn)	AHR act 73
Cc1ccc(NC(=O)CC2S/C(=N/c3nccs3)N(C)C2=O)cc1C (stereo not drawn)	AHR act 53
Cc1cccc(C)c1NC(=O)C1(C)CN(S(C)(=O)=O)CC(=O)N1CCc1ccccc1F (stereo not drawn)	none (no result: AHR act, GRIN3A LBD mod)
COc1ccc(S(=O)(=O)Nc2ccc(O)c3ccccc23)cc1	AHR act 61.4
COc1ccc(S[C@]2(C(=O)N(C)C)CC(=O)N(c3ccc(C#N)cc3)[C@@H]2c2ccc(OC)cc2)cc1	none (no result: AHR act, GRIN3A LBD mod)
COc1ccc(Cl)cc1Nc1cc(C)nc2nc(C)nn12	AHR act 71
CC(=O)N(C)/C=C1\Sc2ccccc2C1=O	GRIN3A LBD mod 14
COc1ccc(C(=O)N/N=C/c2cccc3cccnc23)cc1	none
O=C(Nc1nnc(-c2ccc(F)cc2)s1)c1ccco1	none
COc1ccc(NC(=O)c2ccc(CNS(=O)(=O)c3cccc(OC)c3)cc2)cc1	none
O=S(=O)(N/N=C1/CC(c2ccccc2)Oc2ccccc21)c1ccc(Br)cc1 (stereo not drawn)	GRIN3A LBD mod 21
O=C(COC(=O)c1ccc2c(c1)OCO2)Nc1ccccc1OC(F)F	none
CN(/N=C/c1ccc2c(c1)OCO2)c1ccccc1	GRIN3A LBD mod 11
O=C(COC(=O)CNS(=O)(=O)c1cc(C(F)(F)F)ccc1Cl)NC1CC1	none
Oc1ccc(Br)cc1-c1cc(-c2ccco2)[nH]n1	GRIN3A LBD mod 19
COc1ccc(-c2cc(C(=O)Nc3ccc(S(=O)(=O)Nc4onc(C)c4C)cc3)c3ccccc3n2)cc1	rCAG binder 75
COC(=O)[C@H]1C[C@H](O)CN1S(=O)(=O)c1ccc(Br)cc1F	none (no result: AHR act)
C[C@@H]1CN([C@H](C)CO)C(=O)c2cc(Br)cnc2O[C@@H]1CN(C)C(=O)Nc1ccccc1	none (no result: AHR act, GRIN3A LBD mod)
O=C(N/N=C/C=C\c1ccccc1[N+](=O)[O-])c1cc(-c2ccccc2)nc2ccccc12	GRIN3A LBD mod 10
O=C(N/N=C/c1c[nH]c2ccccc12)c1ccc(O)c(O)c1	GRIN3A LBD mod 28.5
COC(=O)[C@]12C[C@H](CC(=O)NCc3ccccc3)C(=O)N(Cc3cccc4ccccc34)C1=C[C@H](COCc1ccccc1)O[C@@H]2C	none (no result: AHR act, GRIN3A LBD mod)
COc1ccc(OCc2cc(C(=O)N3CCC(OC)CC3)no2)c2ccccc12	AHR act 51.0
COc1ccccc1NC(=O)NC(N)=O	none
COc1ccc(-c2nn(-c3ccccc3)cc2/C=C/C(=O)N(C)CC(=O)Nc2cccc(F)c2)cc1OC	GRIN3A LBD mod 10.8 (no result: AHR act)
C#CCn1c(O)c(N=NC(=O)C(O)c2ccccc2)c2ccccc21 (stereo not drawn)	AHR act 67

High-throughput results from PubChem BioAssay.
